Source: PubChem BioAssay (National Center for Advancing Translational Sciences (NCATS))
In the library only some 9.2% were active in any assay of this set; here they are far more common.
ELG1 DNA repair = ELG1-dependent DNA repair inhibition. HEK293T ELG1-luciferase reporter, luminescence, 16 h; DNA damage induced by 5-fluorouridine. actives 2.3% (n = 330,000). Potency, µM (titrated, usually from 46.1 µM), without a hit: at the top dose activity change, negative = inhibition, actives largely listed as inhibitors; note: % is set by controls: 0 for no effect and ±100 for the full control effect; nearly all actives have a fitted effect of over 55% in size
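Quantitative HTS, concentration-response format. 2,000 cells/well co-treated with 5-fluorouridine and compound, 16 hr in 5% CO2 at 37 °C; ONE-Glo luminescence read after 30 min.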
FLuc modulator = inhibits or activates purified firefly luciferase, miR-21 counter-screen. P08659. purified FLuc, Km substrates, luminescence inhibition. Potency, µM (doses to about 57.5 µM), for the others: at the top dose activity change, negative = inhibition, usual class: inhibitors. actives 6.9% (n = 360,000). AID 588342;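 note: plate controls were vehicle for no effect and reference inhibitor for full effect; nearly all actives have a fitted effect of over 55% in size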
Target sequence (P08659 whole entry, looked up): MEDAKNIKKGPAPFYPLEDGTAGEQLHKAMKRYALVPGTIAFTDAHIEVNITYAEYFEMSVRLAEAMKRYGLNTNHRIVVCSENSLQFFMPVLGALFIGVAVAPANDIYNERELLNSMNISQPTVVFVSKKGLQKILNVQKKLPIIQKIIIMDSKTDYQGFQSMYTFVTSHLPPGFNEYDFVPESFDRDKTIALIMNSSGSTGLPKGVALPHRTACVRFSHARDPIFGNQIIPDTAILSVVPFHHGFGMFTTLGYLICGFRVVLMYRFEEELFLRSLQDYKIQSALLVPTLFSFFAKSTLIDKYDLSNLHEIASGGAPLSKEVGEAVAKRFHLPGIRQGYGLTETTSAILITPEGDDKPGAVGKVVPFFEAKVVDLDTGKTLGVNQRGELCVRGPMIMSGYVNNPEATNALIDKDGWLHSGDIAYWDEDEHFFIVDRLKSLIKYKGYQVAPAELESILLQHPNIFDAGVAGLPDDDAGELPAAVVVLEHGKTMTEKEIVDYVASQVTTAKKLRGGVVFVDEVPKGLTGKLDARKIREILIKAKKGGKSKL
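Biochemical qHTS of compounds, final roughly 60 µM downward over six points, against 10 nM purified firefly luciferase using Km concentrations of substrates (10 uM D-luciferin, 10 uM ATP) in Tris acetate pH 7.5 buffer; luminescence output.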
NPC1 prom act = activators of NPC1 promoter | Huh7 NPC1 promoter luciferase reporter, 24 h | Potency, µM (doses to about 9.22 µM), for inactives: at the highest dose activation, most hits filed as activators | actives 2.4% (n = 320,000); note: % of control where 0% means no effect; nearly all actives have a fitted effect of over 60% in size
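Luminescence read-out of NPC1 promoter-driven luciferase in stably transfected Huh7 cells; compounds delivered in DMSO and left 24 h at 37C, 5% CO2, qHTS titration format.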
ELG1 genotox = induces genotoxicity in HEK293T cells with luciferase-tagged ELG1. HEK293T ELG1-luciferase reporter, luminescence, 16 h. actives 1.3% (n = 330,000). AID 504466. Potency, µM (series often up to 46 µM), for inactives: at the top dose activity change, positive = activation, actives largely listed as activators; note: % of control where 0% means no effect; nearly all actives have a fitted effect of over 60% in size
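Cells (2,000/well) expressing the ELG1-luciferase fusion are dosed by pin tool and kept 16 hr at 37 °C, 5% CO2. Signal comes from ONE-Glo luciferase reagent after 30 min at room temperature.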
Rab9 prom act = activates the Rab9 promoter; Huh7 Rab9 promoter-luciferase reporter, luminescence, 24 h; Potency, µM (doses to about 9.22 µM), inactives show top-dose activation, negative = inhibition, usual class: activators; actives 2.8% (n = 320,000); AID 485297; note: % of control where 0% means no effect; nearly all actives have a fitted effect of over 60% in size
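Steps: seed 1500 Huh7 Rab9-luc cells per well, rest 2 h at 37 °C; add compound in DMSO; incubate 24 h; add luciferase reagent, 10 min ambient; read luminescence.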
SMN2 splice enh = enhancers of SMN2 splice variant expression; HEK293 SMN2-luciferase splicing reporter, luminescence, 30-36 h; Potency, µM (highest dose often 46.1 µM), without a hit: at the top dose activity change, positive = activation, usual class: activators; actives 2.8% (n = 210,000); note: % of control where 0% means no effect; nearly all actives have a fitted effect of over 55% in size
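HEK293 cells carry an SMN2 minigene-luciferase reporter in which exon 7 inclusion puts luciferase in frame. Cells were seeded at 2000 cells/well, attached for 10-12 hours, then exposed to compounds for 30-36 hours at 37C before ONE-Glo luminescence.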
Numbers without * were called inactive; [ ] = another dose, or the depositor's remark. Calls come from the whole dose curve; as a rule, active = well fitted curve in the direction sought with a large enough effect; inconclusive = small, poorly fitted or top-dose-only effect, or another doubt; inactive = no such curve, though single readings can be large; an effect the other way counts as inactive or inconclusive. Potency is the fitted concentration of half-maximal effect.

What do the screens show for `CC(c1ccccc1)c1nnc(NC(=O)Nc2ccccc2F)s1` (stereo not drawn)?
ELG1 DNA repair: inconclusive; FLuc modulator: inconclusive; NPC1 prom act: inconclusive; ELG1 genotox: 3.9%; Rab9 prom act: 7.2%

How did Cc1ccc(NS(=O)(=O)c2ccc3[nH]c(=O)[nH]c3c2)cc1 do in these assays?
ELG1 DNA repair: 17.9%; FLuc modulator: 1.0%; NPC1 prom act: -6.6%; ELG1 genotox: -0.2%[9.26 µM]; Rab9 prom act: 0.0%

How did Nc1c(C(=O)Nc2ccc(C(=O)O)cc2)sc2nc3c(cc12)CCCC3 do in these assays?
FLuc modulator: 0.19µM*; SMN2 splice enh: inconclusive

How did COC(=O)C1=C(C)NC(=O)/C1=C\c1cc(C)n(-c2ccccc2F)c1C do in these assays?
ELG1 DNA repair: inconclusive; FLuc modulator: 12µM*; NPC1 prom act: 11.4%; ELG1 genotox: -5.2%; Rab9 prom act: 22.0%; SMN2 splice enh: 25.1µM*

How did Oc1cccc(/C=N/NC(=S)Nc2cccnc2)c1O do in these assays?
ELG1 DNA repair: 20.8%; FLuc modulator: inconclusive; NPC1 prom act: -0.5%; ELG1 genotox: inconclusive; Rab9 prom act: -1.5%; SMN2 splice enh: -82.4%

How did Fc1ccccc1-c1nc(NCc2ccco2)c2ccccc2n1 do in these assays?
ELG1 DNA repair: inconclusive; FLuc modulator: -1.5%; NPC1 prom act: -1.0%; ELG1 genotox: -8.7%; Rab9 prom act: -0.8%; SMN2 splice enh: -5.7%

Results for COc1ccc(C(=O)Cn2c(Cl)nc3c2c(=O)n(C)c(=O)n3C)cc1 ?
ELG1 DNA repair: 16.4µM*; FLuc modulator: -0.9%; NPC1 prom act: -0.5%; ELG1 genotox: 3.3%; Rab9 prom act: -9.0%

What do the screens show for `NC(=O)c1nsc(C(=O)N(c2cccc(F)c2)C(C(=O)NCC2CCCO2)c2c[nH]c3ccccc23)c1N` (stereo not drawn)?
ELG1 DNA repair: -6.9%; FLuc modulator: 0.2%; NPC1 prom act: -5.4%; ELG1 genotox: 0.6%; Rab9 prom act: -2.4%

What do the screens show for `CN(C)c1cccc(C(=O)NCC2CCCO2)c1` (stereo not drawn)?
ELG1 DNA repair: inconclusive; FLuc modulator: -3.7%; NPC1 prom act: 15.9%; ELG1 genotox: inconclusive; Rab9 prom act: 26.9%; SMN2 splice enh: 28.2µM*

How did Cc1sc(NC(=O)Cc2ccc3c(c2)OCO3)nc1-c1ccc2c(c1)CCN2C(=O)c1cccc(F)c1 do in these assays?
ELG1 DNA repair: inconclusive; FLuc modulator: 7.0%; NPC1 prom act: -15.9%; ELG1 genotox: -4.2%; Rab9 prom act: -16.0%; SMN2 splice enh: -54.0%

Results for Cc1ccc(C(=O)CSc2cnc3ccccc3n2)cc1C ?
ELG1 DNA repair: inconclusive; FLuc modulator: 7.57µM*; NPC1 prom act: -3.3%; ELG1 genotox: 9.2µM*; Rab9 prom act: -0.7%; SMN2 splice enh: -72.6%

How did CCOC(=O)c1ccc(NC(=O)c2ccccc2[N+](=O)[O-])cc1 do in these assays?
ELG1 DNA repair: inconclusive; FLuc modulator: inconclusive; NPC1 prom act: 17.1%; ELG1 genotox: 12.2%; Rab9 prom act: 27.4%; SMN2 splice enh: 17.8µM*

What do the screens show for `O=C(O)c1ccc(NC(=O)c2cn(-c3ccccc3)nc2-c2ccccc2)cc1`?
ELG1 DNA repair: inconclusive; FLuc modulator: 1.2µM*; NPC1 prom act: 23.4%; ELG1 genotox: 11.3%; Rab9 prom act: 27.9%; SMN2 splice enh: inconclusive

What do the screens show for `COc1ccc2nc(SCc3nc(N)nc(Nc4ccccc4)n3)[nH]c2c1`?
ELG1 DNA repair: inconclusive; FLuc modulator: 13.5µM*; NPC1 prom act: -5.8%; ELG1 genotox: -0.7%; Rab9 prom act: 13.7%; SMN2 splice enh: -12.9%

What do the screens show for `Cc1cccc(NC(=O)c2ccc(S(=O)(=O)N(C)C)cc2)n1`?
ELG1 DNA repair: 22.1%; FLuc modulator: -11.2%; NPC1 prom act: 22.4%; ELG1 genotox: inconclusive; Rab9 prom act: 18.3%; SMN2 splice enh: -2.1%
